# Experimental data published in the supplement of paper PMC12669032.
# “And” between values parts separate entries of the source, which are not always exact repeats. Equal values may be shown once.
# Tested on: Bacteroides stercoris
# Test: growth AUC relative to DMSO control (median of replicates) (fraction); higher = more growth (less inhibition), active = hit call of the paper
# Details: 20 µM; 24 h;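 active = AUC reduced over 20% with Padj below 0.05 in at least 2 of 3 replicates; inactive = otherwise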
# Procedure, shortened: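 Gut bacterial monocultures in mGAM were treated with 20 µM compound (1% DMSO) and grown anaerobically at 37 °C in round-bottom 96-well plates from OD600 0.05. OD600 was read hourly for 24 h, with the minimum OD set to 0. Area under the growth curve was normalised to the plate median of solvent-only wells, or to row and column medians on the industrial chemical plate. Each value is the median of three biological replicates, each grown on a separate day.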
row,SMILES,growth AUC
1,Cc1cccc(C)c1N,1.03 (inactive)
2,C=CCOC(=O)C(C)(C)OC(=O)c1cc(-n2c(=O)cc(C(F)(F)F)n(C)c2=O)ccc1Cl,1.09 (inactive)
3,CCOP(=O)(NC(C)C)Oc1ccc(S(C)(=O)=O)c(C)c1 (centres undefined),1.05 (inactive)
4,Cc1cc(OC(=O)N(C)C)nn1C(=O)N(C)C,1.09 (inactive)
5,CCCCCCCCSC(=O)Oc1cc(Cl)nnc1-c1ccccc1,0.981 (inactive)
6,CC1(C(=O)Nc2ccc(O)c(Cl)c2Cl)CCCCC1,0.952 (inactive)
7,CC(Oc1ccc(Oc2ccc(Cl)cc2Cl)cc1)C(=O)O (racemic),0.851 (inactive)
8,C[Si](Cn1cncn1)(c1ccc(F)cc1)c1ccc(F)cc1,0.952 (inactive)
9,CN(C)C1CSSSC1.O=C(O)C(=O)O,0.905 (inactive)
10,COP(=S)(OC)SCn1nnc2ccccc2c1=O,0.883 (inactive)
11,CCSC(=O)N1CCCCCC1,1 (inactive)
12,O=C(O)c1c(Cl)ccc2cc(Cl)cnc12,0.987 (inactive)
13,CCCSP(=S)(OCC)Oc1ccc(SC)cc1 (centres undefined),1.06 (inactive)
14,Cc1cc(C(F)(C(F)(F)F)C(F)(F)F)ccc1NC(=O)c1cccc(I)c1C(=O)NC(C)(C)CS(C)(=O)=O,0.937 (inactive)
15,Cc1cc(Cl)ccc1O,1.09 (inactive)
16,COc1cc(OC)nc(NC(=O)NS(=O)(=O)c2ncccc2C(=O)N(C)C)n1,1.11 (inactive)
17,Cc1cccc2sc3nncn3c12,1.03 (inactive)
18,CCC(C)c1cc([N+](=O)[O-])cc([N+](=O)[O-])c1O (centres undefined),0.865 (inactive)
19,CCOP(=S)(OCC)SCSC(C)(C)C,0.988 (inactive)
20,CCNc1nc(Cl)nc(NC(C)(C)C#N)n1,0.946 (inactive)

row,SMILES,growth AUC
1,Cc1ccccc1C(=O)Nc1cccc(OC(C)C)c1,0.993 (inactive)
2,N#CN=C1SCCN1Cc1ccc(Cl)nc1,1.22 (inactive)
3,COP(=O)(OC)Oc1ccc(S(C)=O)c(C)c1 (centres undefined),1.02 (inactive)
4,COCC(=O)N(c1c(C)cccc1C)[C@H](C)C(=O)OC,1.06 (inactive)
5,CC(=NC#N)N(C)Cc1ccc(Cl)nc1,1.08 (inactive) and 0.985 (inactive)
6,CC1(C)C(C(=O)OC(C#N)c2cccc(Oc3ccccc3)c2)C1(C)C (centres undefined),0.946 (inactive)
7,CNC(=O)Oc1cc(C)c(N(C)C)c(C)c1,0.852 (inactive)
8,CN(C)C(=S)SSC(=S)N(C)C,0.87 (inactive)
9,CCOP(=S)(OCC)SCn1nnc2ccccc2c1=O,1.1 (inactive)
10,[CH3][Hg][Cl],0.903 (inactive)
11,CCCCc1c(C)nc(NCC)nc1OS(=O)(=O)N(C)C,0.895 (inactive)
12,CC1(C)[C@H](/C=C(\Cl)C(F)(F)F)[C@@H]1C(=O)O[C@@H](C#N)c1cccc(Oc2ccccc2)c1,0.971 (inactive)
13,CCCN(CCOc1c(Cl)cc(Cl)cc1Cl)C(=O)n1ccnc1,1.14 (inactive)
14,CCOP(=S)(OCC)Oc1cc(Cl)c(Br)cc1Cl,0.953 (inactive)
15,C/C(=N\NC(=O)Nc1cc(F)cc(F)c1)c1ncccc1C(=O)[O-].[Na+],1.05 (inactive)
16,C1=Cc2cccc3cccc1c23,1.03 (inactive)
17,CCc1ccc(C(=O)NN(C(=O)c2cc(C)cc(C)c2)C(C)(C)C)cc1,0.875 (inactive)
18,C#CCOc1ccc(CCNC(=O)C(OCC#C)c2ccc(Cl)cc2)cc1OC (centres undefined),0.898 (inactive)
19,COC(=O)c1ccccc1S(=O)(=O)NC(=O)Nc1nc(C)nc(OC)n1,0.849 (inactive)
